Most compounds without a hit are left out; they make up all but 7.5% or so of the library.
SMN2 splice enh: qHTS Assay for Enhancers of SMN2 Splice Variant Expression. HEK293 SMN2-luciferase splicing reporter, luminescence, 30-36 h. Potency, µM (highest dose often 46.1 µM), usual class: activators. 210,000 tested, 2.8% active; note: nearly all actives have a fitted effect of over 55% in size
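HEK293 cells carry an SMN2 minigene-luciferase reporter in which exon 7 inclusion puts luciferase in frame. Cells were seeded at 2000 cells/well, attached for 10-12 hours, then exposed to compounds for 30-36 hours at 37C before ONE-Glo luminescence.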
NPC1 promoter act: qHTS Assay for NPC1 Promoter Activators | Huh7 NPC1 promoter luciferase reporter, 24 h | 320,000 tested, 2.4% active | AID 485313, 2010 | Potency, µM (titrated, usually from 9.22 µM), usual class: activators; note: nearly all actives have a fitted effect of over 60% in size
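Luminescence from an NPC1 promoter-driven luciferase reporter in stably transfected Huh7 cells was measured after 24 h compound treatment at 37 °C, followed by 10 min ambient incubation with luciferase detection reagent.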
ELG1 genotoxic: qHTS screen for small molecules that induce genotoxicity in human embryonic kidney (HEK293T) cells expressing luciferase-tagged ELG1 | HEK293T ELG1-luciferase reporter, luminescence, 16 h | Potency, µM (titrated, usually from 46 µM), actives largely listed as activators | 330,000 tested, 1.3% active | AID 504466, 2011; note: nearly all actives have a fitted effect of over 60% in size
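Reporter readout depends on ELG1 protein level, which increases with genetic stress. After 16 hr compound exposure at 37 °C, luciferase activity was quantified using ONE-Glo.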
FLuc counter: qHTS profiling assay for firefly luciferase inhibitor/activator using purifed enzyme and Km concentrations of substrates (counterscreen for miR-21 project). purified FLuc, Km substrates, luminescence inhibition. Potency, µM (top dose mostly 57.5 µM), usual class: inhibitors. AID 588342, 2011. 360,000 tested, 6.9% active; note: nearly all actives have a fitted effect of over 55% in size
Target sequence (P08659 whole entry, looked up): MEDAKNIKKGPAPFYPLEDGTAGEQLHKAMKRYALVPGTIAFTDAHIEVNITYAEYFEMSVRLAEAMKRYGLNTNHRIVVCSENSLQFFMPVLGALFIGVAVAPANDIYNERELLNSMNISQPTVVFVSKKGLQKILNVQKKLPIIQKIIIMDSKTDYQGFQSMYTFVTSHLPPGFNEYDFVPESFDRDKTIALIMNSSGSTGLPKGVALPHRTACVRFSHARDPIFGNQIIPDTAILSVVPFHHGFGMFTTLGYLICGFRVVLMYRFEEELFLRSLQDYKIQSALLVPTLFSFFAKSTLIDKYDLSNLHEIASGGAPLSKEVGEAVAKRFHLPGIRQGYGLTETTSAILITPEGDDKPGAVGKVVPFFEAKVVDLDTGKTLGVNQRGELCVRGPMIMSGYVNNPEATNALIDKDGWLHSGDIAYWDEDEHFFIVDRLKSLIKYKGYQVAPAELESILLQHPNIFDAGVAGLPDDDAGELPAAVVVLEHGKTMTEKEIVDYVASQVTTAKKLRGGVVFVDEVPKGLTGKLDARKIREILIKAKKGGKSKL
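Biochemical qHTS of compounds, final roughly 60 µM downward over six points, against 10 nM purified firefly luciferase using Km concentrations of substrates (10 uM D-luciferin, 10 uM ATP) in Tris acetate pH 7.5 buffer; luminescence output.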
KinaseGlo FLuc: Counterscreen for Luciferase (Kinase-Glo TM) Inhibition; Potency, µM (highest dose often 38.3 µM), most hits filed as inhibitors; AID 1379, 2008; Kinase-Glo luciferase, ATP luminescence, 8 min; Luciferin 4-monooxygenase (Photuris pensylvanica), Q27757; 200,000 tested, 0.28% active; note: nearly all actives have a fitted effect of over 60% in size
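Compound is pinned into ATP-containing buffer (10 uM ATP, imidazole pH 7.2, 7 mM MgCl2). Kinase-Glo luciferase reagent is then added. Light output is recorded following an 8-min room-temperature incubation.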
Rab9 promoter act: qHTS Assay for Rab9 Promoter Activators. Huh7 Rab9 promoter-luciferase reporter, luminescence, 24 h. 320,000 tested, 2.8% active. Potency, µM (highest dose often 9.22 µM), actives largely listed as activators; note: nearly all actives have a fitted effect of over 60% in size
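Luminescence read-out: Huh7 cells stably expressing Rab9-luciferase, treated 24 h with compound at 37 °C, then lysed with luciferase reagent for 10 min at ambient before reading.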
A number is an active result. Calls come from the whole dose curve; as a rule, active = well fitted curve in the direction sought with a large enough effect; inconclusive = small, poorly fitted or top-dose-only effect, or another doubt; inactive = no such curve, though single readings can be large; an effect the other way counts as inactive or inconclusive.

Results for COc1ccccc1NC(=O)C1=C(C)Nc2nc(SCc3ccccc3)nn2C1c1cccnc1 (stereo not drawn) ?
SMN2 splice enh: inactive; FLuc counter: inactive

Results for CSCC[C@H](NC(=O)Nc1ccc(S(N)(=O)=O)cc1)C(=O)O ?
NPC1 promoter act: inactive; ELG1 genotoxic: inactive; FLuc counter: inactive; Rab9 promoter act: inactive

What do the screens show for `O=C(COC(=O)c1cccc(F)c1)Nc1ccc2c(c1)OCCO2`?
NPC1 promoter act: inactive; ELG1 genotoxic: inactive; FLuc counter: 1.9µM; Rab9 promoter act: inactive

What do the screens show for `COc1ccc(-c2cc(C(=O)Nc3cccnc3)no2)cc1OC`?
SMN2 splice enh: inactive; NPC1 promoter act: 2.2µM; ELG1 genotoxic: inconclusive; FLuc counter: 19µM; Rab9 promoter act: inconclusive

What do the screens show for `CCCCc1ccc(NC(=O)CSc2nnc3[nH]c(=O)cc(C)n23)cc1`?
FLuc counter: 15.1µM

Results for N#CCCCSc1ncccc1-c1nc2ccccc2[nH]1 ?
SMN2 splice enh: inactive; NPC1 promoter act: inconclusive; ELG1 genotoxic: inactive; FLuc counter: inconclusive; KinaseGlo FLuc: inactive; Rab9 promoter act: inconclusive

Results for Cc1ccc(SCc2nc3ccccc3n2CC(=O)Nc2ccccc2)cc1 ?
SMN2 splice enh: inactive; NPC1 promoter act: inactive; ELG1 genotoxic: inactive; FLuc counter: 15µM; KinaseGlo FLuc: inactive; Rab9 promoter act: inactive

What do the screens show for `O=C(NCCc1ccccc1)c1ccc([N+](=O)[O-])cc1`?
SMN2 splice enh: 11µM; NPC1 promoter act: 0.4µM; ELG1 genotoxic: inconclusive; FLuc counter: 3µM; KinaseGlo FLuc: inactive; Rab9 promoter act: 0.45µM

How did COc1cc(SC)ccc1C(=O)Nc1cc(C)c(OCC(=O)N2CCOCC2)c(C)c1 do in these assays?
NPC1 promoter act: inactive; ELG1 genotoxic: inactive; FLuc counter: 6.01µM; Rab9 promoter act: inactive

What do the screens show for `COc1ccccc1N=Cc1nc(-c2ccccc2)oc1OC(C)=O`?
SMN2 splice enh: inactive; NPC1 promoter act: inactive; ELG1 genotoxic: inactive; FLuc counter: inactive; KinaseGlo FLuc: inactive; Rab9 promoter act: inactive

What do the screens show for `O=C(CSc1nc2ccccc2s1)NCC1CCCO1` (stereo not drawn)?
NPC1 promoter act: inactive; ELG1 genotoxic: inactive; FLuc counter: inactive; Rab9 promoter act: inactive

What do the screens show for `Cc1ccc(CNC(=O)c2ccc3c(c2)CCN3S(=O)(=O)c2ccc(Br)cc2)cc1`?
SMN2 splice enh: inactive; FLuc counter: inactive

What do the screens show for `CCC1Oc2ccc(C)cc2N(CC(=O)NCc2ccc(F)cc2)C1=O` (stereo not drawn)?
FLuc counter: inactive

How did Cc1ccc(C(=O)Oc2cc(-c3ccccc3)no2)cc1 do in these assays?
SMN2 splice enh: inactive; NPC1 promoter act: inactive; ELG1 genotoxic: inactive; FLuc counter: inactive; KinaseGlo FLuc: inactive; Rab9 promoter act: inactive

Results for Cc1ccc(NC(=S)N2CCCC(c3nc4ccc(C)cc4[nH]3)C2)c(C)c1 (stereo not drawn) ?
SMN2 splice enh: inactive; NPC1 promoter act: inactive; ELG1 genotoxic: inactive; FLuc counter: inactive; KinaseGlo FLuc: inactive; Rab9 promoter act: inactive

What do the screens show for `CCOC(=O)CSc1ncnc2c1cnn2-c1ccc(C)cc1`?
SMN2 splice enh: inactive; NPC1 promoter act: inactive; ELG1 genotoxic: inconclusive; FLuc counter: inconclusive; KinaseGlo FLuc: inactive; Rab9 promoter act: inactive

What do the screens show for `CCc1nnc(NC(=O)/C=C/c2cccs2)s1`?
SMN2 splice enh: inconclusive; NPC1 promoter act: inconclusive; ELG1 genotoxic: 23µM; FLuc counter: inactive; KinaseGlo FLuc: inactive; Rab9 promoter act: 3.5µM

Results for CC1CCN(c2nc3ccc(C(=O)NC(C)C)cc3s2)CC1 ?
SMN2 splice enh: 0.79µM; FLuc counter: 1.7µM

Results for COc1ccc(-c2csc(C3=C(O)CN(CCCN4CCCC4=O)C3=N)n2)cc1OC ?
SMN2 splice enh: inconclusive; NPC1 promoter act: inactive; ELG1 genotoxic: inactive; FLuc counter: 8.5µM; KinaseGlo FLuc: inactive; Rab9 promoter act: inactive

Results for CCCOC1CCCN(C(=O)c2cc(COc3ccc(F)c(F)c3)on2)C1 (stereo not drawn) ?
NPC1 promoter act: 2.8µM; ELG1 genotoxic: inconclusive; FLuc counter: 21µM; Rab9 promoter act: 2.8µM

What do the screens show for `CC1Cc2cc(S(=O)(=O)CCC(=O)Nc3cccc(F)c3)ccc2N1C(=O)C1CC1` (stereo not drawn)?
FLuc counter: inactive

Results for Cc1cccc(Nc2ncc3c(n2)CC(c2ccco2)CC3=O)c1 (stereo not drawn) ?
SMN2 splice enh: inactive; NPC1 promoter act: inactive; ELG1 genotoxic: inactive; FLuc counter: inactive; KinaseGlo FLuc: inactive; Rab9 promoter act: inactive

How did CCOc1ccc(CNCc2c(C(=O)O)c(C)n(Cc3c(F)cccc3Cl)c2C)cc1OC do in these assays?
SMN2 splice enh: inactive; FLuc counter: inactive

Results for Cn1ccsc1=NC(=O)c1ccc(S(C)(=O)=O)c([N+](=O)[O-])c1 ?
NPC1 promoter act: inconclusive; ELG1 genotoxic: inactive; FLuc counter: 4.78µM; Rab9 promoter act: inactive

How did COc1cccc(CNC(=O)C2CCC(CNS(=O)(=O)c3ccc(Br)s3)CC2)c1 (stereo not drawn) do in these assays?
SMN2 splice enh: inactive; FLuc counter: inactive

What do the screens show for `N#Cc1c(-c2ccccc2)nc(SCC(=O)Nc2ccccc2)[nH]c1=O`?
SMN2 splice enh: inactive; NPC1 promoter act: inactive; ELG1 genotoxic: inactive; FLuc counter: inactive; KinaseGlo FLuc: inactive; Rab9 promoter act: inactive

What do the screens show for `CC1=CC(=C2C(=O)c3ccccc3C2=O)C=C(C)N1Cc1ccco1`?
SMN2 splice enh: 14.1µM; NPC1 promoter act: 2.24µM; ELG1 genotoxic: inactive; FLuc counter: 3.38µM; KinaseGlo FLuc: inactive; Rab9 promoter act: 1.58µM

How did COC(=O)N/N=C/c1cc(C)n(-c2ccc(F)cc2)c1C do in these assays?
SMN2 splice enh: inactive; NPC1 promoter act: inactive; ELG1 genotoxic: inconclusive; FLuc counter: 24µM; KinaseGlo FLuc: inactive; Rab9 promoter act: inactive

What do the screens show for `COc1ccc(-c2nc(-c3cccnc3)no2)cc1`?
NPC1 promoter act: 0.63µM; ELG1 genotoxic: inconclusive; FLuc counter: 2.4µM; Rab9 promoter act: 0.45µM

Results for Cc1c(C(=O)Nc2ccc(F)cc2F)nnn1-c1ccccc1Br ?
FLuc counter: inactive

Screens (PubChem BioAssay)
